Screening results from PubChem.
This excerpt belongs to a sample that is enriched for hits.
BL2 CD40 inh: CD40 pathway inhibition in BL2 cells; BL2 NF-kB luciferase reporter, CD40L-induced, 4 h; inhibition, % at 10 µM; 83,000 tested, 0.94% active;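 active = mean inhibition of at least 50% with a set share of replicates also reaching that level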
Each line names hits and unclear results; the compound was inactive in the other large screens; ! = not confirmed by another sample; [ ] = remark or other dose.

Cc1ccc(S(=O)(=O)N(C)C[C@H]2OCCCC[C@@H](C)Oc3ccc(NC(=O)c4ccncc4)cc3C(=O)N([C@H](C)CO)C[C@@H]2C)cc1	none
CSC1SCC2C(=O)N(C)C(C(C)C)C(=O)OCC(NC(=O)c3cnc4ccccc4n3)C(=O)NC(C)C(=O)N(C)C1C(=O)N(C)C(C(C)C)C(=O)OCC(NC(=O)c1cnc3ccccc3n1)C(=O)NC(C)C(=O)N2C (stereo not drawn)	BL2 CD40 inh 91.6
O=C(Nc1cccc(-c2cn3ccccc3n2)c1)c1cnccn1	none
O=C(/C=C/Sc1ccccc1)c1ccccc1	none
COc1ccc(-c2cc(=O)c3c(C)cc(O)cc3o2)cc1	none
COc1ccc2c3c(n(C)c2c1)[C@H](CO)N(C(C)=O)CC31CCN(C(=O)Nc2ccccc2F)CC1	none
C[C@@H]1CN([C@@H](C)CO)C(=O)Cc2cc(NS(=O)(=O)c3ccc(F)cc3)ccc2O[C@@H]1CN(C)C(=O)NC1CCCCC1	none
Cc1ccccc1S(=O)(=O)N1C[C@@H]2N[C@H](C1)C2c1ccc(-c2cccc(C#N)c2)cc1 (stereo partly drawn)	BL2 CD40 inh 53.6![25 µM]
CCC1(O)CC2CN(CCc3c([nH]c4ccccc34)C(C(=O)OC)(c3cc4c(cc3OC)N(C)C3C(O)(C(=O)OC)C(C(=O)OC)C5(CC)C=CCN6CCC43C65)C2)C1 (stereo not drawn)	none
C[C@H]1CN([C@@H](C)CO)C(=O)Cc2cc(NC(=O)Cc3cn(C)c4ccccc34)ccc2O[C@H]1CN(C)Cc1ccc(C(F)(F)F)cc1	BL2 CD40 inh 76.1[25 µM]
COc1ccccc1CN(C)C[C@@H]1OCc2ccccc2-c2c(n(C)c3ccccc23)C(=O)N([C@H](C)CO)C[C@H]1C	none
COc1cc(N2C(=O)C=CC2=O)ccc1N1C(=O)C=CC1=O	BL2 CD40 inh 109
O=C(CN1CCCC1)N1c2ccccc2Sc2ccccc21	none
C[C@H](CO)N1C[C@H](C)[C@@H](CN(C)Cc2cccc(C(=O)O)c2)Oc2ncc(C#C[C@@H](C)O)cc2C1=O	none
O=C(COC(=O)c1cc([N+](=O)[O-])ccc1N1CCOCC1)Nc1cc(F)ccc1F	none
CC(=O)[C@@]1(O)CCC2C3CC[C@H]4C[C@@H](O)CC[C@]4(C)C3CC[C@@]21C (stereo partly drawn)	none
c1ccc(-c2nc3ccccc3s2)nc1	none
COc1ccc2c3c(n(C)c2c1)[C@@H](CO)N(C(=O)Nc1ccc(F)cc1)CC31CCN(C(=O)Nc2c(C)noc2C)CC1	none
CC(=O)C1CCC2C3CCC4CC(OC(=O)CCC(=O)O)CCC4(C)C3C(=O)CC12C (stereo not drawn)	none
COc1cc(OC)cc(C(=O)OCC(=O)c2cc(C)n(CC3CCCO3)c2C)c1 (stereo not drawn)	none
CC(C)NC(=O)Nc1ccc2c(c1)C(=O)N(C)C[C@H](C)[C@@H](CN(C)S(C)(=O)=O)O2	none
Cc1ccccc1-c1ccc(C2[C@H]3CNC[C@@H]2N3S(=O)(=O)c2ccc(Cl)cc2)cc1 (stereo partly drawn)	none
COc1ccccc1N1C(=O)C2CC(C)=C(C)CC2C1=O (stereo not drawn)	none
C[C@@H]1CCCCO[C@@H](CN(C)C(=O)C2CCCCC2)[C@@H](C)CN([C@H](C)CO)C(=O)c2cc(NS(=O)(=O)c3ccccc3)ccc2O1	BL2 CD40 inh 67[25 µM]
O=C(c1ccccn1)N1C[C@H]2[C@@H](c3ccccc31)[C@@H](CO)N2C(=O)Nc1ccccc1F	none
O=C1C[C@@H](c2ccccc2)C(=O)N[C@H](c2ccccc2)C/C=C\C[C@H](c2ccccc2)N1	none
N#C[C@@H]1[C@H](c2ccc(C#Cc3ccccc3F)cc2)[C@@H](CO)N1C(=O)c1cccnc1	BL2 CD40 inh 77.7[25 µM]
Cc1ccc(Cn2c(C)c3cnn(CC(=O)NC4CCCC4)c(=O)c3c2C)cc1	none
Nc1cc(Nc2ccc(S(N)(=O)=O)cc2)ncn1	none
CCS(=O)(=O)c1c([N+](=O)[O-])ncn1C	BL2 CD40 inh 95
CC1(C)CC(C(CC(=O)O)c2ccccc2)CCO1 (stereo not drawn)	none
CCN(CC)c1c([N+](=O)[O-])ncn1C	none
O=C(c1ccccn1)N1C[C@@H]2[C@H](c3ccccc31)[C@@H](CO)N2C(=O)Nc1ccccc1F	none
C[C@@H]1CN([C@@H](C)CO)C(=O)c2ccccc2-c2ccccc2CO[C@@H]1CN(C)C(=O)Cc1ccccc1	none
COc1ccccc1-c1ccc([C@@H]2[C@@H](C#N)N(C(=O)c3cccnc3)[C@@H]2CO)cc1	none
O=C(N1CCN(CCO)CC1)N1c2ccccc2CCc2ccccc21	none
Cc1ccc(C(=O)Nc2nc(-c3ccco3)c(-c3ccco3)s2)o1	none
COc1cccc(/C=N/Nc2ccc(C(=O)O)cc2)c1O	BL2 CD40 inh 96
CCC(=O)N1[C@H](C(=O)N2CCCCC2)[C@@H](CO)[C@@H]2Cn3c(ccc(-c4ccccc4)c3=O)[C@@H]21	none
O=C(c1ccco1)N(CCC(c1ccccc1)c1ccco1)Cc1ccccc1 (stereo not drawn)	none
O=C(Nc1cccc(-c2nc3ccccc3s2)c1)c1ccc2c(c1)OCO2	none
COc1ccc(-n2c(C)c3c(C)nnc(C)c3c2C)cc1OC	none
O=C(NCCS(=O)(=O)NCCc1ccccc1)c1ccccc1	none
Cc1ccc2c(=O)c3ccccc3n(CCCN)c2c1C	BL2 CD40 inh 79[25 µM]
CC(C)Cc1nnc(NC(=O)c2cc3c(s2)CCC3)s1	none
COC(=O)c1ccc(CSc2nnnn2-c2ccccc2)o1	none
COC(=O)c1ccc(CSc2nnc(-c3ccccc3)n2C)o1	none
Cc1ccc(NC(=O)CNC(=O)c2ccc(C)s2)nc1	none
CNC[C@@H]1Oc2ccc(NC(=O)NC(C)C)cc2CC(=O)N(C)C[C@@H]1C	none
COCC#Cc1ccc([C@@H]2[C@@H](CO)N3C(=O)CN(C(=O)c4ccncc4)C[C@H]23)cc1	none
C[C@@H]1CN([C@H](C)CO)C(=O)Cc2cc(NC(=O)Cc3cn(C)c4ccccc34)ccc2O[C@H]1CN(C)Cc1ccc(C(F)(F)F)cc1	BL2 CD40 inh 71.9[25 µM]
O=C(C[C@H]1C[C@@H]2c3cc(NC(=O)Nc4ccccc4F)ccc3O[C@@H]2[C@@H](CO)O1)NCc1ccccn1	none
CN(C)CC(=O)N1[C@H](C#N)[C@@H](c2ccc(-c3cccc(C(=O)N(C)C)c3)cc2)[C@@H]1CO	none
COc1cccc(-c2ccc3c(c2)[C@@H]2[C@@H](CCN2S(=O)(=O)c2ccccc2F)[C@@H](CO)N3C)c1	none
CN(C)C(=O)c1cccc(-c2ccc([C@@H]3[C@@H](C#N)N(C(=O)C4CCCC4)[C@@H]3CO)cc2)c1	none
COc1ccccc1S(=O)(=O)N[C@H]1C=C[C@H](CC(=O)N2CCOCC2)O[C@H]1CO	none
Cn1cnc([N+](=O)[O-])c1Oc1ccccc1	none
C[C@H]1CN([C@@H](C)CO)C(=O)c2ccccc2-c2ccccc2CO[C@H]1CN(C)S(=O)(=O)c1ccccc1F	none
Cc1ccnc(NC(c2cccnc2)c2ccc3cccnc3c2O)c1 (stereo not drawn)	none
COc1ccc(-c2nc(NC(=O)c3ccco3)sc2C)cc1	BL2 CD40 inh 51
C#C[C@]1(O)CC[C@H]2[C@@H]3CCc4cc(OC5CCCC5)ccc4[C@H]3CC[C@@]21C	BL2 CD40 inh 52
Cc1cccc(-c2ccc(C3[C@@H]4CN(C(=O)Nc5ccccc5)C[C@H]3N4)cc2)c1 (stereo partly drawn)	none
O=C(C[C@H]1C[C@H]2c3cc(NC(=O)NC4CCCCC4)ccc3O[C@H]2[C@H](CO)O1)NC1CCCC1	none
Cc1ccc(NC(=O)c2ccc3c(c2)NC(=O)CS3)nc1	none
Cc1ccc(S(=O)(=O)N(C)C[C@@H]2OCCCC[C@@H](C)Oc3ccc(NS(C)(=O)=O)cc3C(=O)N([C@@H](C)CO)C[C@@H]2C)cc1	none
COc1cc2oc(-c3ccc(O)cc3)cc(=O)c2c(OC)c1O	none
Cn1ccc2cc3c(cc21)CCN3C(=O)Nc1cccnc1	BL2 CD40 inh active[25 µM]
C[C@H]1CN([C@@H](C)CO)C(=O)c2cc(C#CCc3ccccc3)cnc2O[C@@H]1CN(C)C(=O)C1CCOCC1	none
